Data from PubChem BioAssay.

Assay: caspase-8 TRAIL sensitization, hit retest, confirmation, cell-based, NB7+caspase-8, with/without TRAIL, luminescence panel (AID 651596)
Conditions: NB7 neuroblastoma + caspase-8, without TRAIL, luminescence viability, without TRAIL, mean of runs, at 10 µM

**Q.** For `CC(=O)n1cc(N(C(=O)CCl)c2ccccc2)c2ccccc21`, which activity is on record?
**A.** Its activity is 99.8%.

**Q.** For `CCCCn1c(=O)[nH]c(=O)c2c1nc(Cn1ncc(Cl)c(Cl)c1=O)n2CCC`, which activity is on record?
**A.** Its activity is 99%.

**Q.** Which activity does the source give for `COc1ccc(OCC(=O)N/N=C/C=C/c2ccccc2)cc1` here?
**A.** Its activity is 45.4%.

**Q.** With `COc1ccc(-c2cc(C(=O)N/N=C/c3cccnc3)c3ccccc3n2)cc1` as the compound, how does the activity read?
**A.** Its activity is 40.8%.

**Q.** Which activity does the source give for `CCC(C)c1ccc(NC(=O)c2ccco2)cc1` (centres undefined) here?
**A.** The activity was 82.8%.

**Q.** With `NC(=O)c1ccccc1N/C=C/C(=O)c1ccccc1` as the compound, how does the activity read?
**A.** Its activity is 58.9%.

**Q.** With `Cc1nc(-c2ccc(NC(=O)CC(C)C)cc2)cs1` as the compound, how does the activity read?
**A.** The activity was 55.5%.

**Q.** With `Nc1nc(CCl)nc(Nc2ccc3ccccc3c2)n1` as the compound, how does the activity read?
**A.** Its activity is 97.8%.

**Q.** With `COc1ccccc1NC(CC(=O)c1ccccc1)C(=O)OCC(=O)c1ccc(C)cc1` (centres undefined) as the compound, how does the activity read?
**A.** The activity was 69%.

**Q.** Which activity does the source give for `COc1ccccc1-c1cc(C(=O)NC2CCN(C)CC2)c2ccc(Cl)c(C)c2n1` here?
**A.** The activity was 86%.

**Q.** For `COc1cccc2sc(N(C)c3ccccc3)nc12`, which activity is on record?
**A.** The activity was 61.2%.

**Q.** With `CC(C)(C)OC(=O)NCc1ccc(NC(=O)c2nc[nH]c2C(=O)N[C@@H](Cc2ccccc2)C(=O)OCc2ccccc2)cc1` as the compound, how does the activity read?
**A.** Its activity is 11.5%.

**Q.** For `CN(C)c1cccc(C(=O)N/N=C/c2ccccc2F)c1`, which activity is on record?
**A.** The activity was 73.2%.

**Q.** For `CCSc1ccc(-c2ccc(C)cc2)nn1`, which activity is on record?
**A.** Its activity is 51.1%.

**Q.** Which activity does the source give for `O=C(CSc1nnc(-c2csc3c2CCCC3)o1)Nc1ccccc1` here?
**A.** Its activity is 76.5%.

**Q.** Which activity does the source give for `O=C(NC1=NCCS1)c1cc2ccccc2o1` here?
**A.** Its activity is 48.6%.

**Q.** Which activity does the source give for `C(=N\NC1=Nc2cccc3cccc1c23)/c1ccccc1` here?
**A.** The activity was 14.2%.

**Q.** With `CSc1cc(-c2ccc(Cl)cc2)n(Cc2ccccc2)c(=O)c1C#N` as the compound, how does the activity read?
**A.** Its activity is 48.5%.

**Q.** Which activity does the source give for `CCOc1ccc(NC(=O)c2ccco2)cc1` here?
**A.** The activity was 49.6%.

**Q.** With `CC(NC(=O)CCl)c1ccc(Cl)c(Cl)c1` (centres undefined) as the compound, how does the activity read?
**A.** Its activity is 81.5%.

**Q.** For `N#CC1=C(N)N2C(=C(C#N)C1c1cccc(Br)c1)Nc1ccccc12` (centres undefined), which activity is on record?
**A.** Its activity is 61.6%.

**Q.** For `O=C(Nc1ccc(NC(=O)C2CC2)cc1)c1ccco1`, which activity is on record?
**A.** The activity was 39.1%.

**Q.** For `CC(C)c1ccc(/C=c2\sc3n(c2=O)C(N)=C(C#N)C(c2ccc(C(C)C)cc2)C=3C(N)=O)cc1` (centres undefined), which activity is on record?
**A.** The activity was 77.9%.

**Q.** Which activity does the source give for `CC(C)(C)OC(=O)NCc1ccc(NC(=O)c2nc[nH]c2C(=O)NCCCNC(=O)c2[nH]cnc2C(=O)Nc2ccc(CNC(=O)OC(C)(C)C)cc2)cc1` here?
**A.** The activity was 69.1%.

**Q.** For `CSc1ccc(/C=C/C(=O)c2c(O)cc(C)oc2=O)cc1`, which activity is on record?
**A.** The activity was 82.2%.

**Q.** With `O=C(OCc1cccc(C(F)(F)F)c1)c1cc(S(=O)(=O)N2CCOCC2)ccc1F` as the compound, how does the activity read?
**A.** Its activity is 21%.

**Q.** With `CCCCC1CCC(C(=O)N(CCC(C)C)c2c(N)n(CCCC)c(=O)[nH]c2=O)CC1` (centres undefined) as the compound, how does the activity read?
**A.** The activity was 39.2%.

**Q.** Which activity does the source give for `CC(C)(C)C(=O)N1CCc2cc(-c3csc(N)n3)ccc21` here?
**A.** The activity was 88.1%.

**Q.** Which activity does the source give for `Cc1ccnc(NC(=S)NC(=O)c2cccs2)c1` here?
**A.** Its activity is 87.7%.

**Q.** For `Cc1nc2cc(NC(=O)Nc3cccc([N+](=O)[O-])c3)ccc2n1C`, which activity is on record?
**A.** Its activity is 54.4%.

**Q.** With `CCOC(=O)c1sc2nc3c(SCC(=O)O)cc(C(=O)c4ccccc4O)cn3c(=O)c2c1C` as the compound, how does the activity read?
**A.** Its activity is 42.5%.

**Q.** With `Cc1ccc(-c2nc(N/N=C/c3cccnc3)c3ccccc3n2)cc1` as the compound, how does the activity read?
**A.** Its activity is 88.2%.

**Q.** With `O=C(Nc1ccc2c(c1)OCO2)c1ccc2c(c1)OCO2` as the compound, how does the activity read?
**A.** Its activity is 53.1%.

**Q.** With `CCC(C)c1ccc(O)c(NC(=S)NC(=O)c2cccs2)c1` (centres undefined) as the compound, how does the activity read?
**A.** Its activity is 54.3%.

**Q.** Which activity does the source give for `O=c1oc2ccccc2cc1-c1csc(Nc2nc3c(F)cccc3s2)n1` here?
**A.** The activity was 5.5%.

**Q.** With `CC(C)C[C@H](NC(=O)c1nc[nH]c1C(=O)N[C@@H](CC(C)C)C(=O)OC(C)(C)C)C(=O)OC(C)(C)C` as the compound, how does the activity read?
**A.** The activity was 63.2%.

**Q.** For `O=C(Nc1ccc2ccccc2c1)c1ccc(Cl)cc1`, which activity is on record?
**A.** The activity was 51.3%.

**Q.** With `Cc1ccc(-c2nc(-c3ccccn3)no2)cc1[N+](=O)[O-]` as the compound, how does the activity read?
**A.** Its activity is 55%.

**Q.** With `CCOC(=O)c1sc(NC(=O)Nc2ccc(F)cc2)nc1C` as the compound, how does the activity read?
**A.** The activity was 44.6%.
